# Results as given in PubChem BioAssay AID651593 (National Center for Advancing Translational Sciences (NCATS), 2012).
# Screen size: about 1,100 compounds; about 860 (78%) were called active. Not shown: some 19% with an inconclusive outcome. Calls come from the whole dose curve; as a rule, active = well fitted activation curve with a large enough effect; inconclusive = small, poorly fitted or top-dose-only effect; inactive = flat fitted curve, though single readings scatter. The set was probably picked from earlier hits. The list shows a part of the results.
# Assay: qHTS of Nrf2 Activators: Hit Validation in Primary Assay; note: nearly all actives have a fitted effect of over 70% in size
# Settings: Nrf2/ARE reporter cell assay, activation
# Text: Many diseases have some form of oxidative stress injury and ties to inflammation, causing a host of problems for the patient. The antioxidant response element (ARE) plays an important role in alleviating the harmful effects of oxidative stress. The antioxidant response element (ARE) is a transcriptional regulatory element involved in the activation of genes coding for a number of antioxidant proteins and detoxifying enzymes. These enzymes work in concert to protect tissues from oxidative insults and chemical toxicities in human hepatocytes and immune cells. The protective effects of ARE activation are primarily triggered through Nrf2 (NF-E2-related factor) binding to and activating AREs. It is known that Nrf2 controls the production of over 250 antioxidant and detoxification proteins (Hu et al., 2006), thereby protecting tissues by increasing cellular antioxidant content and suppressing inflammatory signaling pathways. The transcription factor Nrf2 is a central link between oxidative chemicals, such as phenolic antioxidants and electrophilic compounds, and the activation of ARE. Nrf2 levels are constitutively low as a consequence of its interaction with Keap1, which targets its degradation (Zipper and Mulcahy, 2002). Electrophiles react with key cysteine residues in Keap1, releasing Nrf2 and allowing its translocation to the nucleus. Once within the nucleus, Nrf2 complexes with coactivators such as p300, and binds to the AREs to induce gene transcription of cytoprotective enzymes, resulting in the prevention of toxicity. Activation of Nrf2 protects tissues by increasing cellular antioxidant content and suppressing inflammatory signaling pathways. Identifying novel and potent Nrf2 activators by using the AREc32 cell line to detect ARE activation by small molecules will lead to the identification and development of probes to study protective pathways in multiple tissues. These specific probes are essential to study the ARE pathway, and eventually to determine whether this pathway does activate genes that could protect against a host of diseases, including cardiovascular diseases, obesity, diabetes, Alzheimer's, and Parkinson's disease.
# This project's aim is to identify novel and potent Nrf2 activators by using the AREc32 cell line to detect ARE activation by small molecules, which will lead to the identification and development of probes to study the ARE pathway.
# NIH Chemical Genomics Center [NCGC]
# NIH Molecular Libraries Probe Centers Network [MLPCN]
# Assay Submitter (PI): Curtis Klaassen, University of Kansas Medical Center
# Quantification of ARE activation after compound treatment was measured by the Steady-Glo Luciferase (R) assay system (Promega) in AREc32_fluc stable cells. The Steady-Glo reagent acts by cell lysis and generation of a luminescent signal proportional to ARE activation, through the luciferase reporter in the AREc32 stable cell line. AREc32_fluc cells were harvested from T225 flask and resuspended in phenol red free OPTI-MEM medium with 5% FBS. Then 5 microL of 200,000 cells/mL resuspended cells were dispensed into each well of white, solid bottom, 1536-well tissue culture-treated plates using a Multidrop Combi dispenser. After overnight culture at 37 degrees C with 5% CO2, a total of 23 nL of compounds at 5 selected concentrations from the MLSMR/Sytravon or positive control (40 uM stock of CDDO-IM and 2 mM of tBHQ) in DMSO was transferred to each well of the assay plate using a pintool (Kalypsys, San Diego, CA), and the plates were further incubated at 37 degrees C with 5% CO2 for 24 hours. After that, 2 microL of Steady Glo luminescent substrate mix (Promega) was added to each well. The plate was incubated at room temperature for 30 minutes. The plates were measured on a ViewLux plate reader (PerkinElmer) with clear filter.
# Potency is the fitted concentration of half-maximal effect.
row,Compound,Potency
1,O=C(Nc1ccc(Cl)c(Cl)c1)c1ccco1,4.61 µM (active)
2,O=C1c2ccccc2-c2cc3ccccc3cc21,4.61 µM (active)
3,CCCCn1c(O)c(C(=O)/C=C/c2ccc3c(c2)OCO3)c(=O)[nH]c1=O,9.2 µM (active)
4,Clc1ccccc1Nc1ncnc(-n2cccc2)n1,2.59 µM (active)
5,COc1ccc(Sc2cnn(-c3ccccc3)c(=O)c2Cl)cc1,4.61 µM (active)
6,Clc1cccc(/C=N\Nc2nccs2)c1,2.91 µM (active)
7,Cc1cccc(C(=O)Nc2nnc(SCC(=O)NCc3ccco3)s2)c1,8.2 µM (active)
8,Fc1cccc(F)c1-c1nc(-c2ccc(Cl)cc2)no1,3.66 µM (active)
9,Cn1c(O)c(N=Nc2ccc(S(=O)(=O)N3CCOCC3)cc2)c(=O)n(C)c1=O,18.4 µM (active)
10,O=c1[nH]c(=S)[nH]c(O)c1N=Nc1ccc(S(=O)(=O)N2CCc3ccccc32)cc1,16.4 µM (active)
11,Cn1c(=O)oc2cc(NC(=O)CCl)ccc21,4.61 µM (active)
12,CCn1c(=O)oc2cc(NC(=O)CCl)ccc21,4.61 µM (active)
13,O=C(O)c1ccc([N+](=O)[O-])c([N+](=O)[O-])c1,5.17 µM (active)
14,Cc1cc(SCC(=O)N/N=C/c2ccco2)nc2ccccc12,11.6 µM (active)
15,O=C(/C=C/c1ccccc1)c1c(O)n(CCc2ccccc2)c(=O)[nH]c1=O,3.66 µM (active)
